Screening results from PubChem BioAssay.
SKN-1 inh: blocks SKN-1 activity in C. elegans; hit rate 0.49% among 360,000; C. elegans VP596 Pgst-4::GFP/RFP ratio, acrylamide-induced, 24 h; inhibition, % at 21.8 µM;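 active means interference check ratio from 0.5 to 1.5 plus GFP to RFP signal ratio inhibition reaching or exceeding a fixed threshold, cut at about 30% in these data, passing the limit was not always enough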
NRP1-CendR mod: modulators of CendR peptide binding to human neuropilin-1. FAM-RPARPAR peptide binding to NRP-1, fluorescence polarization. inhibition, % at 25 µM. hit rate 0.85% among 360,000;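 active means inhibition or corrected inhibition above about 18%, plus a signal ratio from 0.5 to 1.5, limit read from the data, passing the limit was not always enough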
ATG4B inh: blocks human ATG4B protease cleavage of LC3 substrate. hit rate 0.51% among 340,000. ATG4B cleavage of LC3-PLA2, NBD-HPC fluorescence, 1 h. inhibition, % at 8.33 µM; in the data active means inhibition above about 40%
Target sequence (Q9Y4P1 whole entry, looked up): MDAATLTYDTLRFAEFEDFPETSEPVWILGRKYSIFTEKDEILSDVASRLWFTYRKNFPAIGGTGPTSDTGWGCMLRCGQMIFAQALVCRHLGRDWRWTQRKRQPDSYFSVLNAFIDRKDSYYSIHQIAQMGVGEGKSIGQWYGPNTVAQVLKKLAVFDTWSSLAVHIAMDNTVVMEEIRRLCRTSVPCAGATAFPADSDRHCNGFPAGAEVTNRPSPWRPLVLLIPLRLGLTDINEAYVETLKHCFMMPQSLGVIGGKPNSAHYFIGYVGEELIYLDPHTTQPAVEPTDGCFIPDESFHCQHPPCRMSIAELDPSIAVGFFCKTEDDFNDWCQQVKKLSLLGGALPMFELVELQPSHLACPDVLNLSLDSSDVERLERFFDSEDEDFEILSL
F508del corr: CFTR F508del correction in bronchial cells; CFBE cells, YFP halide quenching; stimulated with forskolin plus potentiator P3; % fluorescence drop versus neutral controls; activity (quench increase), % at 7.58 µM; hit rate 0.36% among 350,000; AID 720511;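 active means mean added fluorescence quench of at least 8% versus neutral control, with both replicates also reaching 8%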;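 further: cells transiently co-express mutant CFTR-F508del with the halide-sensitive YFP; corrector assay measuring rescue of mutant channel to the surface after 24 h compound exposure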
MPTP inh: permeability transition pore inhibition. isolated mouse mitochondria, Ca2+ swelling absorbance, 30 min. inhibition, % at 10 µM. hit rate 1.4% among 360,000;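 active means inhibition of 50% or more, scaled per plate between neutral and stimulator controls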
Each line names hits and unclear results; the compound was inactive in the other large screens. Hits are enriched below; roughly 2.7% of the tested compounds scored in any of these assays.

CCOc1ccc(-c2onc(C(F)(F)F)c2-c2cscn2)c(O)c1	NRP1-CendR mod 27
C[C@@H](NC(=O)C[C@H]1C[C@@H]2c3cc(NC(=O)c4cccnc4)ccc3O[C@@H]2[C@@H](CO)O1)c1ccccc1	none (no result: SKN-1 inh, NRP1-CendR mod, ATG4B inh, MPTP inh)
Cc1c(C(=O)/C=C/c2cccs2)oc2ccc(F)cc12	SKN-1 inh 51.6 (no result: F508del corr)
CC1=NN2C(=N)/C(=C\c3cc(C)n(-c4ccccc4)c3C)C(=O)N=C2S1	none
O=C1c2ccccc2N2C(=O)c3ccccc3C2N1Cc1ccccc1 (stereo not drawn)	none
Cc1cc(F)ccc1S(=O)(=O)Nc1ncnc2sc3c(c12)CCC3	none
COc1ccc(S(=O)(=O)Nc2ccc3c(c2)C(=O)N([C@@H](C)CO)C[C@@H](C)[C@H](CN(C)Cc2ccncc2)OCCCC[C@@H](C)O3)cc1	none (no result: SKN-1 inh, NRP1-CendR mod, ATG4B inh, MPTP inh)
CO[C@H]1CN(C)C(=O)c2cc(NC(=O)NC3CCCCC3)ccc2OC[C@@H](C)N(CC2CC2)C[C@@H]1C	none (no result: SKN-1 inh, NRP1-CendR mod, ATG4B inh, MPTP inh)
COc1cccc2c1cc1c(=O)n(CC(=O)N3CCCCCC3)nc(C)n12	NRP1-CendR mod 24
CN1C(=O)c2cc(NC(=O)c3ccc(C(F)(F)F)cc3)ccc2OC[C@@H]2O[C@@H](CC(=O)NCc3ccc4c(c3)OCO4)CC[C@@H]21	none (no result: SKN-1 inh, NRP1-CendR mod, ATG4B inh, MPTP inh)
Cc1sc(NC(=O)c2ccco2)c(C(c2cccnc2)N2CCCC2)c1C (stereo not drawn)	SKN-1 inh 30 (no result: F508del corr)
CCCn1c(=S)[nH]c2sc3c(c2c1=O)CCCC3	none
COc1ccccc1-c1c(-c2ccc(OCC(=O)NN)cc2O)n[nH]c1C(F)(F)F	none (no result: F508del corr)
CCN(CC)C(=S)Nc1ccc(OC(F)F)cc1	none
O=C1c2cccc3c(N4CCCCC4)ccc(c23)C(=O)N1c1cccc(O)c1	F508del corr 14
C[C@@H]1CN([C@@H](C)CO)S(=O)(=O)c2ccc(C#Cc3ccccc3F)cc2O[C@H]1CN(C)CC1CC1	none (no result: SKN-1 inh, NRP1-CendR mod, ATG4B inh, MPTP inh)
C[C@H]1CN([C@@H](C)CO)S(=O)(=O)c2ccc(C3=CCCCC3)cc2O[C@H]1CN(C)C(=O)Cc1ccncc1	none (no result: SKN-1 inh, NRP1-CendR mod, ATG4B inh, MPTP inh)
O=C1CCN(Cc2cccnc2)CCN1[C@H](CO)c1ccccc1	NRP1-CendR mod 22.0
CCCNC(=O)N1C[C@H](O)COC[C@@H]2O[C@@H](CC(=O)NCc3ccc(Cl)c(Cl)c3)CC[C@H]21	none (no result: SKN-1 inh, NRP1-CendR mod, ATG4B inh, MPTP inh)
CC(C)n1cnc2c(NCc3ccc(S(N)(=O)=O)cc3)nc(NCc3ccc(S(N)(=O)=O)cc3)nc21	NRP1-CendR mod 32
CO[C@H]1CN(C)C(=O)c2ccc(NC(C)=O)cc2OC[C@@H](C)N(C(=O)CN(C)C)C[C@H]1C	none (no result: SKN-1 inh, NRP1-CendR mod, ATG4B inh, MPTP inh)
COc1cccc(S(=O)(=O)N(C)C[C@@H]2Oc3cc(C4=CCCC4)ccc3S(=O)(=O)N([C@@H](C)CO)C[C@H]2C)c1	F508del corr 9.3 (no result: SKN-1 inh, NRP1-CendR mod, ATG4B inh, MPTP inh)
COCC(=O)N(C)C[C@@H]1Oc2ncc(-c3ccc(C#N)cc3)cc2C(=O)N([C@@H](C)CO)C[C@@H]1C	none (no result: SKN-1 inh, NRP1-CendR mod, ATG4B inh, MPTP inh)
COC(=O)C1=C(CS(=O)(=O)c2cc(OC)ccc2OC)NC(=O)NC1c1ccc(O)c(OC)c1 (stereo not drawn)	NRP1-CendR mod 20
C[C@@H]1CN([C@H](C)CO)C(=O)c2cccc(NC(=O)C3CCOCC3)c2O[C@H]1CN(C)Cc1ccc(Cl)c(Cl)c1	none (no result: SKN-1 inh, NRP1-CendR mod, ATG4B inh, MPTP inh)
OCC1OC(Oc2cccc3ccccc23)C(O)C(O)C1O (stereo not drawn)	none
C[C@@H]1CN([C@H](C)CO)C(=O)c2cc(NC(=O)C3CCCCC3)ccc2O[C@H]1CN(C)Cc1ccc(Cl)c(Cl)c1	none (no result: SKN-1 inh, NRP1-CendR mod, ATG4B inh, MPTP inh)
COc1ccc(S(=O)(=O)N(C)C[C@H]2OCCCC[C@@H](C)Oc3ccc(NS(=O)(=O)c4ccccc4)cc3C(=O)N([C@H](C)CO)C[C@@H]2C)cc1	none (no result: SKN-1 inh, NRP1-CendR mod, ATG4B inh, MPTP inh)
C[C@@H]1CN([C@@H](C)CO)C(=O)c2cc(C3=CCCCC3)cnc2O[C@H]1CN(C)Cc1ccccn1	none (no result: SKN-1 inh, NRP1-CendR mod, ATG4B inh, MPTP inh)
Cc1cc(S(=O)(=O)NCC(c2ccc3c(c2)OCO3)N2CCOCC2)ccc1F (stereo not drawn)	NRP1-CendR mod 24
C(=N\N=C\c1cccs1)/c1cccs1	SKN-1 inh 74
Cc1nc2ccc(NC(=O)c3ccc(S(=O)(=O)N(C)C)cc3)cc2s1	none
Cc1cc(N/N=C/c2ccccc2O)c2ccccc2n1	F508del corr 15.9
CCCCCSc1nc(C)c(CC(=O)O)c(=O)[nH]1	NRP1-CendR mod 20 (no result: F508del corr)
O=c1c2ccccc2nnn1Cc1ccc(Br)cc1	SKN-1 inh 36
NC(=O)C1CCN(c2nc(-c3ccccc3N)cs2)CC1	NRP1-CendR mod 24
Cc1ccc(S(=O)(=O)Nc2ccc3c(c2)C(=O)N([C@H](C)CO)C[C@H](C)[C@H](CN(C)S(C)(=O)=O)OCCCC[C@H](C)O3)cc1	none (no result: SKN-1 inh, NRP1-CendR mod, ATG4B inh, MPTP inh)
O=C(Nc1ccc2c(c1)[C@@H]1C[C@H](CC(=O)N3CCOCC3)O[C@H](CO)[C@@H]1O2)C1CCOCC1	none (no result: SKN-1 inh, NRP1-CendR mod, ATG4B inh, MPTP inh)
O=C(OCn1nnc2ccccc2c1=O)c1ccc(Br)o1	NRP1-CendR mod 35 (no result: F508del corr)
c1ccc2c(c1)CCCN2Cc1nnc2n1CCCCC2	NRP1-CendR mod 23.1 (no result: F508del corr)
CCCC1=Nc2cc(C(=O)N3CCCC3)ccc2Sc2ccc(C)cc21	none
COc1ccc(OCC(O)CNC(C)c2ccccc2)cc1 (stereo not drawn)	none
Clc1ccc(C#Cc2cccnc2)cc1	SKN-1 inh 75
Cc1noc(C)c1S(=O)(=O)Nc1ccc2c(c1)C(=O)N([C@H](C)CO)C[C@@H](C)[C@@H](CN(C)C(=O)NC(C)C)OCCCC[C@@H](C)O2	none (no result: SKN-1 inh, NRP1-CendR mod, ATG4B inh, MPTP inh)
N/C(=N\OC(=O)c1ccc(Cl)cc1)c1ccc(Cl)cc1	none (no result: F508del corr)
C[C@@H]1CN([C@@H](C)CO)C(=O)c2cccc(NC(=O)C3CCOCC3)c2O[C@@H]1CN(C)S(C)(=O)=O	none (no result: SKN-1 inh, NRP1-CendR mod, ATG4B inh, MPTP inh)
O=C(N/N=C/c1cc(Cl)cc([N+](=O)[O-])c1O)C1CC1	none
COCCCn1cnc2c(c1=O)c1nc3ccccc3nc1n2CCc1ccccc1	SKN-1 inh 36 (no result: F508del corr)
O=C(Nc1cccc(F)c1)N1CC(=O)N2[C@H](C1)[C@@H](c1ccc(C#CCC3CCCC3)cc1)[C@@H]2CO	none (no result: SKN-1 inh, NRP1-CendR mod, ATG4B inh, MPTP inh)
CNC[C@H]1Oc2ncc(C3=CCCCC3)cc2C(=O)N([C@@H](C)CO)C[C@H]1C	none (no result: SKN-1 inh, NRP1-CendR mod, ATG4B inh, MPTP inh)
CCN1C(=O)/C(=C/N(C)c2ccccc2)OC1=S	SKN-1 inh 35.6
Cc1ccc(NC(=O)NNS(=O)(=O)c2ccc(Br)cc2)cc1	none (no result: F508del corr)
COc1ccc(Cc2nc(-c3ccc(Br)cc3)no2)cc1	none (no result: F508del corr)
Cc1cccc(C)c1NC(=O)C1(C)CCC(=O)N1C1CCN(Cc2ccccc2)CC1 (stereo not drawn)	NRP1-CendR mod 21 (no result: ATG4B inh)
Cc1cccc(-n2ncc3c2CCCC3NC(=O)CCN2CCCCO2)c1C (stereo not drawn)	NRP1-CendR mod 23.0
C[C@@H]1CN([C@@H](C)CO)C(=O)c2cc(NC(=O)Nc3ccc4c(c3)OCO4)ccc2O[C@@H]1CN(C)C(=O)Nc1cccc2ccccc12	none (no result: SKN-1 inh, NRP1-CendR mod, ATG4B inh, MPTP inh)
O=C(CN1CCN(S(=O)(=O)c2ccc(Br)cc2)CC1)Nc1ccc2c(c1)OCO2	SKN-1 inh 34.6 (no result: F508del corr)
